Laboratory results as given in PubChem BioAssay.
Records with an inconclusive call do not appear. Active and inactive are the calls of the source.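 How the source made its calls, unless noted: active means normalized viability below 100% at a tested concentration; inactive means the rest.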

Assays:
[1] = growth inhibition of DIPG glioma cells, dose response, cell-based, SU-DIPG-XVII, MIPE5.0, CellTiter-Glo, qHTS (AID 1347060; cut-off not given, nearly all actives have AC50 up to about 26 µM;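 on AC50: cells exposed to compound for 48 hours before viability readout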); settings: SU-DIPG-XVII viability, CellTiter-Glo ATP luminescence
[2] = growth inhibition of DIPG glioma cells, dose response, cell-based, SU-DIPG-IV, MIPE4.0, CellTiter-Glo, qHTS (AID 1347063; cut-off not given, nearly all actives have AC50 up to about 30 µM;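 further: compound exposure lasted 48 hours before the viability readout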); settings: SU-DIPG-IV viability, CellTiter-Glo ATP luminescence
[3] = growth inhibition of DIPG glioma cells, dose response, cell-based, SU-DIPG-XIII, MIPE5.0, CellTiter-Glo, qHTS (AID 1347064; cut-off not given, nearly all actives have AC50 up to about 23 µM;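 on AC50: cells exposed to compound for 48 hours before the viability read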); settings: SU-DIPG-XIII viability, CellTiter-Glo ATP luminescence
[4] = viability loss in pontine glioma line – cell-based, SU-DIPG-XXV, MIPE5.0, CellTiter-Glo, qHTS, dose response (AID 1347065; cut-off not given, nearly all actives have AC50 up to about 26 µM;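 further: cells exposed to compound for 48 hours before ATP readout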); settings: CellTiter-Glo ATP luminescence
[5] = SU-DIPG-VI glioma cell viability, MIPE4.0 library, CellTiter-Glo luminescence, qHTS (AID 1347066; cut-off not given, nearly all actives have AC50 up to about 30 µM;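 further: cells exposed to compound for 48 hours before readout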); settings: CellTiter-Glo ATP luminescence
[6] = SU-DIPG-XXV glioma cell viability, MIPE5.0 library, qHTS (AID 1347068; cut-off not given, nearly all actives have IC50 up to about 30 µM;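 on IC50: cells exposed to compound for 48 hours before viability readout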)
[7] = sensitizers of A549 cells to miR-34 induction, primary screen, imaging, A549 dox-inducible miR-34, nuclei and caspase counts (AID 1347080;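 active means compounds whose cell count with miR-34 switched on is under 0.7 times the count with it off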); settings: A549 miR-34 inducible, Hoechst nuclei count, 48 h
[8] = modifiers of HSF1 nuclear foci, imaging, Selleck Cancer Library (AID 1347162; in the data active means plate-normalised HSF1 focus index below about 0.46); settings: human cells, at 10 µM; SSMD: measured here: HSF1 foci SSMD mean; cell count: measured here: cell number; plate-normalised HSF1 focus index: stronger effect = lower value
[9] = survival rescue of mitochondrial mutant cells in low glucose, primary screen, MELAS cybrids, Rieske KO mouse fibroblasts, CellTiter-Glo (AID 1508586;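 active means mean z-score across replicates of 1.96 or higher in either the MELAS or the Rieske mutant cell line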;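 further: z relative to plate mean and SD of compound and empty wells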)
[10] = ovarian cancer cell viability with rucaparib, profiling panel, oncology-focused library, rucaparib conditional (AID 1508598); settings: patient-derived ovarian cancer cells, CellTiter-Glo viability, 144 h, stronger effect = lower value
[11] = JHH-DIPG-1 glioma cell viability, MIPE5.0 library, CellTiter-Glo luminescence, qHTS (AID 1347067; cut-off not given, nearly all actives have AC50 up to about 26 µM;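 further: cells exposed to compound for 48 hours before readout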); settings: JHH-DIPG-1 glioma viability, CellTiter-Glo ATP luminescence
[12] = growth inhibition of DIPG glioma cells, dose response, cell-based, JHH-DIPG-1, MIPE4.0, CellTiter-Glo, qHTS (AID 1347062; cut-off not given, nearly all actives have AC50 up to about 27 µM;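 on AC50: cells exposed to compound for two days before readout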); settings: JHH-DIPG-1 viability, CellTiter-Glo ATP luminescence
[13] = stronger effect = lower value, cell number ratio, induced over uninduced
[14] = measured here: relative caspase fold change +Dox/-Dox
[15] = measured here: total cells with miR-34 induction, stronger effect = lower value
[16] = measured here: total cells without miR-34 induction
[17] = MELAS cybrid survival, CellTiter-Glo 48 h, stronger effect = higher value
[18] = Rieske KO mouse fibroblast survival, CellTiter-Glo 72 h
[19] = at 0.000305 µM, OCI-C5x cells, with rucaparib 10 µM, 100% = cells with rucaparib alone
[20] = at 0.000305 µM, OCI-C5x cells, without rucaparib
[21] = at 0.000305 µM, OCI-P5x cells, with rucaparib 20 µM, 100% = cells with rucaparib alone
[22] = at 0.000305 µM, OCI-P5x cells, without rucaparib
[23] = at 0.00122 µM, OCI-C5x cells, with rucaparib 10 µM, 100% = cells with rucaparib alone
[24] = at 0.00122 µM, OCI-C5x cells, without rucaparib
[25] = at 0.00122 µM, OCI-P5x cells, with rucaparib 20 µM, 100% = cells with rucaparib alone
[26] = at 0.00122 µM, OCI-P5x cells, without rucaparib
[27] = at 0.00488 µM, OCI-C5x cells, with rucaparib 10 µM, 100% = cells with rucaparib alone
[28] = at 0.00488 µM, OCI-C5x cells, without rucaparib
[29] = at 0.00488 µM, OCI-P5x cells, with rucaparib 20 µM, 100% = cells with rucaparib alone
[30] = at 0.00488 µM, OCI-P5x cells, without rucaparib
[31] = at 0.0195 µM, OCI-C5x cells, with rucaparib 10 µM, 100% = cells with rucaparib alone
[32] = at 0.0195 µM, OCI-C5x cells, without rucaparib
[33] = at 0.0195 µM, OCI-P5x cells, with rucaparib 20 µM, 100% = cells with rucaparib alone
[34] = at 0.0195 µM, OCI-P5x cells, without rucaparib
[35] = at 0.0781 µM, OCI-C5x cells, with rucaparib 10 µM, 100% = cells with rucaparib alone
[36] = at 0.0781 µM, OCI-C5x cells, without rucaparib
[37] = at 0.0781 µM, OCI-P5x cells, with rucaparib 20 µM, 100% = cells with rucaparib alone
[38] = at 0.0781 µM, OCI-P5x cells, without rucaparib
[39] = at 0.313 µM, OCI-C5x cells, with rucaparib 10 µM, 100% = cells with rucaparib alone
[40] = at 0.313 µM, OCI-C5x cells, without rucaparib
[41] = at 0.313 µM, OCI-P5x cells, with rucaparib 20 µM, 100% = cells with rucaparib alone
[42] = at 0.313 µM, OCI-P5x cells, without rucaparib
[43] = at 1.25 µM, OCI-C5x cells, with rucaparib 10 µM, 100% = cells with rucaparib alone
[44] = at 1.25 µM, OCI-C5x cells, without rucaparib
[45] = at 1.25 µM, OCI-P5x cells, with rucaparib 20 µM, 100% = cells with rucaparib alone
[46] = at 1.25 µM, OCI-P5x cells, without rucaparib
[47] = at 5 µM, OCI-C5x cells, with rucaparib 10 µM, 100% = cells with rucaparib alone
[48] = at 5 µM, OCI-C5x cells, without rucaparib
[49] = at 5 µM, OCI-P5x cells, with rucaparib 20 µM, 100% = cells with rucaparib alone
[50] = at 5 µM, OCI-P5x cells, without rucaparib

Nc1nc(Nc2ccc(S(N)(=O)=O)cc2)nn1C(=O)c1c(F)cccc1F
inactive: outcome [5] | fold change [7, 13] 0.887 | plate-normalised HSF1 focus index [8] 0.961 | z-score [9, 17] -0.135
active: AC50 [1] 6.61 µM | AC50 [2] 9.35 µM | AC50 [3] 4.68 µM | AC50 [4] 6.61 µM | IC50 [6] 10.5 µM | viability [10, 19] 95% | viability [10, 20] 99.5% | viability [10, 21] 89.3% | viability [10, 22] 84.9% | viability [10, 23] 96.6% | viability [10, 24] 96.5% | viability [10, 25] 91.5% | viability [10, 26] 86% | viability [10, 27] 93.6% | viability [10, 28] 93.3% | viability [10, 29] 94.7% | viability [10, 30] 94.4% | viability [10, 31] 94.9% | viability [10, 32] 98.4% | viability [10, 33] 92.3% | viability [10, 34] 94.6% | viability [10, 35] 91.7% | viability [10, 36] 90.6% | viability [10, 37] 87.9% | viability [10, 38] 84% | viability [10, 39] 93.3% | viability [10, 40] 86.1% | viability [10, 41] 90.8% | viability [10, 42] 87.7% | viability [10, 43] 82.9% | viability [10, 44] 83.9% | viability [10, 45] 87.4% | viability [10, 46] 69.8% | viability [10, 47] 13.2% | viability [10, 48] 11.5% | viability [10, 49] 19.1% | viability [10, 50] 13.1%
-1.32: z-score [9, 18]
1400: cell count [7, 15]
6780: cell count [8]
0.788: fold change [7, 14]
-0.763: SSMD [8]
1580: cell count [7, 16]

CC(C)CNc1ccnc(NCc2csc(-c3ccccc3)n2)n1
active: AC50 [1] 16.6 µM | AC50 [2] 16.6 µM | AC50 [3] 14.8 µM | AC50 [4] 16.6 µM | AC50 [5] 20.9 µM | AC50 [11] 20.9 µM

CCOc1cc2ncc(C#N)c(Nc3ccc(OCc4ccccn4)c(Cl)c3)c2cc1NC(=O)/C=C/CN(C)C
active: AC50 [1] 14.8 µM | AC50 [2] 0.148 µM | AC50 [3] 5.9 µM | AC50 [4] 0.934 µM | AC50 [11] 5.25 µM
-1.15: SSMD [8]
inactive: outcome [5] | plate-normalised HSF1 focus index [8] 0.928
7340: cell count [8]

CC1(C)CNc2cc(NC(=O)c3cccnc3NCc3ccncc3)ccc21
active: AC50 [1] 20.9 µM | AC50 [4] 16.6 µM | viability [10, 46] 98.9% | viability [10, 50] 94.6%
7450: cell count [8]
7470: cell count [7, 15]
0.896: z-score [9, 18]
inactive: outcome [12] | outcome [6] | fold change [7, 13] 0.978 | plate-normalised HSF1 focus index [8] 1.16 | z-score [9, 17] -0.604 | viability [10, 19] 121% | viability [10, 20] 126% | viability [10, 21] 128% | viability [10, 22] 103% | viability [10, 23] 114% | viability [10, 24] 128% | viability [10, 25] 134% | viability [10, 26] 102% | viability [10, 27] 112% | viability [10, 28] 122% | viability [10, 29] 135% | viability [10, 30] 104% | viability [10, 31] 121% | viability [10, 32] 128% | viability [10, 33] 140% | viability [10, 34] 105% | viability [10, 35] 119% | viability [10, 36] 141% | viability [10, 37] 138% | viability [10, 38] 108% | viability [10, 39] 122% | viability [10, 40] 126% | viability [10, 41] 142% | viability [10, 42] 107% | viability [10, 43] 135% | viability [10, 44] 146% | viability [10, 45] 145% | viability [10, 47] 137% | viability [10, 48] 148% | viability [10, 49] 131%
2.51: SSMD [8]
7630: cell count [7, 16]
0.926: fold change [7, 14]

C[C@H]1[C@H](O)O[C@@H]2O[C@@]3(C)CC[C@H]4[C@H](C)CC[C@@H]1[C@@]24OO3
inactive: outcome [5]
active: AC50 [1] 2.95 µM | AC50 [2] 2.96 µM | AC50 [3] 4.68 µM | AC50 [4] 7.42 µM

CNC(=O)c1cccc(-c2ccc3c(N4CCOC[C@@H]4C)nc(N4CCOC[C@@H]4C)nc3n2)c1
active: AC50 [1] 1.32 µM | AC50 [2] 0.0209 µM | AC50 [3] 0.118 µM | AC50 [4] 0.372 µM

C#CCN(C)CC1=Cc2ccccc2Oc2ccccc21
inactive: outcome [1] | outcome [12] | outcome [4] | outcome [11] | outcome [6] | plate-normalised HSF1 focus index [8] 1.15
2.55: SSMD [8]
6620: cell count [8]

COc1cc(F)c(C(C)C)cc1-c1ccc(C(F)(F)F)cc1CN1C(=O)O[C@H](c2cc(C(F)(F)F)cc(C(F)(F)F)c2)[C@@H]1C
inactive: outcome [1] | outcome [2] | outcome [3] | outcome [4] | outcome [5] | outcome [11] | outcome [6]

CNC(=O)c1c(-c2ccc(F)cc2)oc2cc(N(CCO)S(C)(=O)=O)c(C3CC3)cc12
inactive: outcome [1] | outcome [11]
active: AC50 [12] 20.9 µM

Cc1ccc(F)c(NC(=O)Nc2ccc(-c3cccc4[nH]nc(N)c34)cc2)c1
active: AC50 [1] 14.8 µM | AC50 [2] 14.8 µM | AC50 [3] 7.42 µM | AC50 [4] 8.33 µM | AC50 [11] 1.05 µM | IC50 [6] 18.6 µM | viability [10, 21] 85.4% | viability [10, 22] 19.5% | viability [10, 25] 81.6% | viability [10, 26] 16.8% | viability [10, 29] 96.5% | viability [10, 30] 97.7% | viability [10, 34] 97.3% | viability [10, 41] 91.5% | viability [10, 42] 90.2% | viability [10, 45] 99.2% | viability [10, 46] 87.8% | viability [10, 47] 83.6% | viability [10, 49] 14.3% | viability [10, 50] 35.5%
0.989: fold change [7, 14]
0.36: z-score [9, 18]
6540: cell count [8]
2860: cell count [7, 16]
4.01: SSMD [8]
2590: cell count [7, 15]
inactive: fold change [7, 13] 0.905 | plate-normalised HSF1 focus index [8] 1.21 | z-score [9, 17] -0.438 | viability [10, 19] 110% | viability [10, 20] 114% | viability [10, 23] 108% | viability [10, 24] 112% | viability [10, 27] 119% | viability [10, 28] 112% | viability [10, 31] 110% | viability [10, 32] 119% | viability [10, 33] 108% | viability [10, 35] 111% | viability [10, 36] 110% | viability [10, 37] 103% | viability [10, 38] 102% | viability [10, 39] 113% | viability [10, 40] 107% | viability [10, 43] 112% | viability [10, 44] 123% | viability [10, 48] 145%
